Measured values taken from PubChem BioAssay AID1159580 (chemical genetic matrix, 2015).
Values joined by “and” are separate entries in the source; they are usually repeats but may differ in a detail not shown here. Equal entries are not always repeated. In all, about 5,500 compounds went through this assay and about 2,000 (36%) were called active. Another 18% or so got no clear call; they are omitted. Rule as the data show it: active = normalized growth mostly below about 0.91 (no sharp cut-off); inconclusive = no clear call, values can overlap the other calls; inactive = mostly above about 0.92. This is one part of the list.

Experiment: chemical genetic growth profiling, strain panel (AID 1159580);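 also: tested at 20 µM; growth read once vehicle control cultures reached saturation at 30 °C; 1 = growth at the plate median or of vehicle wells; lower values mean less growth of the strain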
Conditions: S. cerevisiae deletion strains, growth OD

Measured: normalized growth

CC(C)c1ccc2c(c1O)CC[C@H]1C3=C(CC[C@]21C)C(=O)OC3
0.646 (active) and 0.956 (inactive): locus YJL095W, strain BCK1, stronger effect = lower value
active: locus YAL013W, strain DEP1, stronger effect = lower value 0.847 | locus YDL074C, strain BRE1, stronger effect = lower value 0.617 | locus YDL134C, strain PPH21, stronger effect = lower value 0.8 | locus YDL192W, strain arf1, stronger effect = lower value 0.898 | locus YDR137W, strain rgp1, stronger effect = lower value 0.825 | locus YDR162C, strain NBP2, stronger effect = lower value 0.81 | locus YDR318W, strain mcm21, stronger effect = lower value 0.886 | locus YDR392W, strain spt3, stronger effect = lower value 0.542 | locus YDR502C, strain sam2, stronger effect = lower value 0.913 | locus YEL061C, strain CIN8, stronger effect = lower value 0.772 | locus YER155C, strain BEM2 (second series), stronger effect = lower value 0.807 | locus YER155C, strain BEM2, stronger effect = lower value 0.846 | locus YER167W, strain BCK2, stronger effect = lower value 0.781 | locus YGL086W, strain mad1, stronger effect = lower value 0.867 | locus YGL248W, strain PDE1, stronger effect = lower value 0.754 | locus YGR078C, strain PAC10, stronger effect = lower value 0.718 | locus YHR129C, strain ARP1, stronger effect = lower value 0.798 | locus YHR142W, strain chs7, stronger effect = lower value 0.867 | locus YIL066C, strain RNR3, stronger effect = lower value 0.601 | locus YJL129C, strain trk1, stronger effect = lower value 0.856 | locus YJL187C, strain SWE1 (second series), stronger effect = lower value 0.86 | locus YJR075W, strain HOC1, stronger effect = lower value 0.866 | locus YKL085W, strain MDH1 (second series), stronger effect = lower value 0.918 | locus YKL085W, strain MDH1, stronger effect = lower value 0.918 | locus YKR001C, strain vps1, stronger effect = lower value 0.834 | locus YLR039C, strain RIC1, stronger effect = lower value 0.628 | locus YLR262C, strain YPT6 (second series), stronger effect = lower value 0.816 | locus YLR320W, strain mms22, stronger effect = lower value 0.863 | locus YLR330W, strain CHS5, stronger effect = lower value 0.638 | locus YLR342W, strain FKS1 (second series), stronger effect = lower value 0.65 | locus YLR418C, strain cdc73, stronger effect = lower value 0.7 | locus YMR307W, strain GAS1, stronger effect = lower value 0.474 | locus YNL071W, strain lat1, stronger effect = lower value 0.853 | locus YNL233W, strain BNI4, stronger effect = lower value 0.723 | locus YNL307C, strain MCK1, stronger effect = lower value 0.536 | locus YOR184W, strain ser1, stronger effect = lower value 0.671 | locus YPL055C, strain LGE1, stronger effect = lower value 0.598 | locus YPL241C, strain CIN2, stronger effect = lower value 0.911 | locus YPR163C, strain tif3, stronger effect = lower value 0.794
0.661 (active) and 0.918 (inactive): locus YHR030C, strain SLT2, stronger effect = lower value
inactive: locus YAL021C, strain ccr4, stronger effect = lower value 0.999 | locus YAL026C, strain drs2, stronger effect = lower value 0.946 | locus YAL030W, strain snc1, stronger effect = lower value 0.969 | locus YBL061C, strain skt5, stronger effect = lower value 0.962 | locus YBR009C, strain hhf1, stronger effect = lower value 0.96 | locus YBR021W, strain FUR4, stronger effect = lower value 0.903 | locus YBR023C, strain chs3, stronger effect = lower value 0.957 | locus YBR171W, strain sec66, stronger effect = lower value 0.935 | locus YBR229C, strain ROT2, stronger effect = lower value 0.97 | locus YBR231C, strain swc5, stronger effect = lower value 0.957 | locus YBR279W, strain paf1, stronger effect = lower value 0.979 | locus YCL011C, strain gbp2, stronger effect = lower value 0.933 | locus YCL016C, strain dcc1, stronger effect = lower value 0.973 | locus YCL029C, strain bik1, stronger effect = lower value 0.912 | locus YCL061C, strain MRC1, stronger effect = lower value 0.925 | locus YCL069W, strain vba3, stronger effect = lower value 0.95 | locus YCR088W, strain abp1, stronger effect = lower value 0.933 | locus YDL005C, strain med2, stronger effect = lower value 0.961 | locus YDL035C, strain GPR1, stronger effect = lower value 0.943 | locus YDL040C, strain nat1, stronger effect = lower value 0.965 | locus YDL101C, strain DUN1, stronger effect = lower value 0.943 | locus YDL185W, strain tfp1, stronger effect = lower value 0.988 | locus YDR001C, strain nth1, stronger effect = lower value 0.935 | locus YDR069C, strain doa4, stronger effect = lower value 0.996 | locus YDR101C, strain arx1, stronger effect = lower value 0.968 | locus YDR150W, strain NUM1, stronger effect = lower value 0.959 | locus YDR159W, strain sac3, stronger effect = lower value 1 | locus YDR195W, strain ref2 1.01 | locus YDR297W, strain sur2, stronger effect = lower value 0.966 | locus YDR334W, strain swr1, stronger effect = lower value 0.956 | locus YDR335W, strain msn5, stronger effect = lower value 0.973 | locus YDR388W, stronger effect = lower value 0.99 | locus YEL003W, strain gim4, stronger effect = lower value 0.936 | locus YEL037C, strain rad23, stronger effect = lower value 0.941 | locus YEL061C, strain CIN8 (second series), stronger effect = lower value 0.939 | locus YER015W, strain faa2, stronger effect = lower value 0.961 | locus YER016W, strain bim1, stronger effect = lower value 0.976 | locus YER110C, stronger effect = lower value 0.943 | locus YER111C, strain swi4, stronger effect = lower value 0.946 | locus YFR010W, strain ubp6, stronger effect = lower value 0.952 | locus YGL078C, strain dbp3, stronger effect = lower value 0.962 | locus YGL167C, strain pmr1, stronger effect = lower value 0.967 | locus YGL173C, strain kem1, stronger effect = lower value 0.971 | locus YGL227W, strain vid30, stronger effect = lower value 0.945 | locus YGL240W, strain doc1, stronger effect = lower value 0.953 | locus YGL253W, strain hxk2, stronger effect = lower value 0.987 | locus YGR135W, strain pre9, stronger effect = lower value 0.953 | locus YGR252W, strain gcn5, stronger effect = lower value 0.916 | locus YHR013C, strain ard1, stronger effect = lower value 1.02 | locus YHR027C, strain rpn1, stronger effect = lower value 0.994 | locus YHR079C, strain IRE1 (second series), stronger effect = lower value 0.959 | locus YHR079C, strain IRE1, stronger effect = lower value 0.927 | locus YHR094C, strain hxt1, stronger effect = lower value 0.971 | locus YHR200W, strain rpn10, stronger effect = lower value 0.957 | locus YIL073C, strain SPO22, stronger effect = lower value 0.844 | locus YIL125W, strain kgd1, stronger effect = lower value 0.954 | locus YIR030C, strain dcg1, stronger effect = lower value 0.965 | locus YJL092W, strain hpr5, stronger effect = lower value 0.941 | locus YJL095W, strain BCK1 (second series), stronger effect = lower value 0.97 | locus YJL115W, strain asf1, stronger effect = lower value 0.956 | locus YJL134W, strain LCB3, stronger effect = lower value 0.975 | locus YJL154C, strain vps35, stronger effect = lower value 0.95 | locus YJL164C, strain tpk1, stronger effect = lower value 0.953 | locus YJL166W, strain qcr8, stronger effect = lower value 0.987 | locus YJL168C, strain set2, stronger effect = lower value 0.989 | locus YJL187C, strain SWE1, stronger effect = lower value 0.985 | locus YJR043C, strain POL32, stronger effect = lower value 0.865 | locus YJR066W, strain TOR1, stronger effect = lower value 0.898 | locus YKL009W, strain mrt4, stronger effect = lower value 0.935 | locus YKL068W, stronger effect = lower value 0.946 | locus YKL160W, strain elf1, stronger effect = lower value 0.956 | locus YKR026C, strain gcn3, stronger effect = lower value 0.931 | locus YKR091W, strain srl3, stronger effect = lower value 0.967 | locus YLL001W, strain dnm1, stronger effect = lower value 0.967 | locus YLL026W, stronger effect = lower value 0.962 | locus YLL041C, strain sdh2, stronger effect = lower value 0.97 | locus YLR027C, strain aat2, stronger effect = lower value 0.964 | locus YLR058C, strain SHM2, stronger effect = lower value 0.911 | locus YLR102C, strain apc9, stronger effect = lower value 0.954 | locus YLR113W, strain HOG1, stronger effect = lower value 0.909 | locus YLR221C, strain rsa3, stronger effect = lower value 0.96 | locus YLR258W, strain gsy2, stronger effect = lower value 0.951 | locus YLR262C, strain YPT6, stronger effect = lower value 0.667 | locus YLR268W, strain sec22, stronger effect = lower value 0.923 | locus YLR342W, strain FKS1, stronger effect = lower value 0.987 | locus YLR357W, strain rsc2, stronger effect = lower value 0.991 | locus YLR370C, strain arc18, stronger effect = lower value 0.965 | locus YLR384C, strain iki3, stronger effect = lower value 0.967 | locus YML016C, strain PPZ1, stronger effect = lower value 0.969 | locus YML032C, strain rad52, stronger effect = lower value 0.912 | locus YML120C, strain ndi1, stronger effect = lower value 0.968 | locus YML124C, strain tub3, stronger effect = lower value 0.988 | locus YMR058W, strain fet3, stronger effect = lower value 0.961 | locus YMR078C, strain ctf18, stronger effect = lower value 0.923 | locus YMR125W, strain sto1, stronger effect = lower value 0.949 | locus YMR129W, stronger effect = lower value 0.96 | locus YMR205C, strain PFK2, stronger effect = lower value 0.88 | locus YMR223W, strain ubp8, stronger effect = lower value 0.91 | locus YMR231W, strain pep5, stronger effect = lower value 0.975 | locus YMR263W, strain SAP30, stronger effect = lower value 0.896 | locus YNL067W, strain RPL9B, stronger effect = lower value 0.932 | locus YNL183C, strain NPR1, stronger effect = lower value 0.924 | locus YNL209W, strain ssb2, stronger effect = lower value 0.972 | locus YNL248C, strain rpa49, stronger effect = lower value 0.957 | locus YNL250W, strain rad50, stronger effect = lower value 0.971 | locus YNL271C, strain bni1, stronger effect = lower value 0.992 | locus YNL298W, strain CLA4, stronger effect = lower value 0.957 | locus YNL322C, strain KRE1 (second series), stronger effect = lower value 0.973 | locus YNR049C, strain mso1, stronger effect = lower value 0.976 | locus YNR052C, strain pop2, stronger effect = lower value 0.953 | locus YOL012C, strain htz1 0.499 | locus YOL147C, strain pex11, stronger effect = lower value 0.933 | locus YOR001W, strain rrp6, stronger effect = lower value 0.985 | locus YOR061W, strain CKA2, stronger effect = lower value 0.964 | locus YOR069W, strain VPS5, stronger effect = lower value 0.944 | locus YOR070C, strain gyp1, stronger effect = lower value 0.956 | locus YOR080W, strain dia2, stronger effect = lower value 0.986 | locus YOR083W, strain WHI5, stronger effect = lower value 0.966 | locus YOR106W, strain vam3, stronger effect = lower value 0.999 | locus YOR136W, strain idh2, stronger effect = lower value 0.929 | locus YOR144C, strain elg1, stronger effect = lower value 0.958 | locus YOR231W, strain MKK1, stronger effect = lower value 0.942 | locus YOR265W, strain rbl2, stronger effect = lower value 0.963 | locus YOR270C, strain vph1, stronger effect = lower value 0.794 | locus YOR290C, strain snf2, stronger effect = lower value 0.909 | locus YOR316C, strain cot1, stronger effect = lower value 0.968 | locus YPL051W, strain arl3, stronger effect = lower value 0.932 | locus YPL078C, strain atp4, stronger effect = lower value 0.934 | locus YPL106C, strain sse1, stronger effect = lower value 0.965 | locus YPL240C, strain hsp82, stronger effect = lower value 0.971 | locus YPL256C, strain CLN2, stronger effect = lower value 0.876 | locus YPR119W, strain clb2, stronger effect = lower value 0.951 | locus YPR141C, strain kar3, stronger effect = lower value 0.965 | locus YPR167C, strain met16, stronger effect = lower value 0.947 | strain wtn01, stronger effect = lower value 0.965
